Eight compounds from PubChem BioAssay (NCI) can be followed below.

What all share (assay): NCI-60 one-dose screen, 48 h (100 = growth as untreated, 0 = no growth, -100 = all killed)
What all share (details): 10 µM unless noted

Test [1] has as its system HCT-15 colon.
For test [2], the system named is HT29 colon.
Test [3] relates to SNB-75 CNS.
Test [4] concerns SNB-19 CNS.
Test [5] deals with U251 CNS.
Test [6] has as its system SK-MEL-5 melanoma.
Test [7] concerns UACC-62 melanoma.
Test [8] concerns LOX IMVI melanoma.
Test [9] concerns SK-MEL-28 melanoma.
For test [10], the system named is SK-MEL-2 melanoma.
Test [11] deals with EKVX NSCLC.
The test system of test [12] is SN12C renal.
In test [13] the test system is UO-31 renal.
In test [14] the test system is TK-10 renal.
Test [15] has as its system ACHN renal.
Test [16] relates to A498 renal.
Test [17] relates to CCRF-CEM leukemia.
In test [18] the test system is MOLT-4 leukemia.
Test [19] concerns PC-3 prostate.
Test [20] has as its system CAKI-1 renal.

SMILES strings stand for the structures. This is part of a sample that, as a whole, favours compounds with a hit. Of some 83,000 tested, about 20% had one in any assay.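 Note: values are percent growth. 100 is the growth of untreated cells, values between 100 and 0 indicate rising inhibition; between -100 and 0 indicates cell death.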 Values without a mark were called inactive. The source made the active and inactive calls. How the source made its calls: active means growth percent below 10; inactive means the rest.

Take `Cc1ccc(C(=O)/C(=C/c2ccc([N+](=O)[O-])cc2)SCc2ccc(Cl)cc2)cc1`: the growth in test [1] is 8.64% (active); in test [2] it was -22.7% (active); in test [3], 84.8%; in [4], 34.1%; in [5], -56.3% (active); in test [6], 91%. The growth in [7] is 65.9%; in test [8], 0.133% (active); in test [9], 90.9%; in test [10], 91.5%; in test [11] it was 89%; in test [12], 70.3%. Besides, the growth is 48.2% in test [13]; 90.8% in [14]; 91.1% in [15]; 81% in test [16]; 8.74% (active) in test [17]; 19.8% in [18].
Regarding `NC(=O)Nc1ccc(-n2cnc3cc(-c4ccc(O)cc4)ccc32)cc1`, the growth in [1] is 97.8%; in [2], -7.1% (active); in [3], 102%; in test [4], 98.7%; in [5], 83.4%; in test [19], 96%. For the same compound, the growth in test [6] is 85.9%; in test [8] it was 104%; in [9] it was 100%; in test [10], 116%; in test [11], 112%; in [12], 94%. Moreover, the growth in test [13] was 87.2%; in [14] it was 121%; in test [15], 92%; in test [20], 95.2%; in test [17] it was 94.5%; in test [18], 84.9%.
As to `O=C(/C=C/c1ccc(Cl)cc1)c1ccc(NC(=O)N2CCN(c3cc4c(cc3F)c(=O)c(C(=O)O)cn4C3CC3)CC2)cc1`, the growth was 96.4% in test [1]; 89.3% in test [2]; 92.1% in test [3]; 87.6% in [4]; 92.4% in test [5]; 97.7% in test [19]. Also, the growth in test [6] was 93.6%; in [8], 6.5% (active); in test [9], 99.2%; in [10] it was 98.2%; in [11] it was 98.4%; in test [12], 86.4%. Also, the growth in [13] is 80.2%; in test [14] it was 107%; in [15], 101%; in test [20], 82.7%; in [17], 72.2%; in test [18], 92.1%.
On to `O=C(CSc1nc2ccccc2[nH]1)NCc1ccccc1`, for which the growth was 105% in test [1]; 99.4% in test [2]; 74.5% in test [3]; 97.8% in [4]; 106% in test [5]; 102% in test [6]. Further, the growth in test [7] is 95.2%; in test [8], 98.3%; in test [9] it was 102%; in [11] it was 101%; in test [12], 95.8%; in test [13], 83.6%. In addition, the growth in test [14] was 4.87% (active); in test [15] it was 95.4%; in test [20], 82.1%; in test [16] it was 105%; in test [17] it was 103%.
Turning to `COc1cc(C=O)ccc1OC1OC(COC(C)=O)C(OC(C)=O)C(OC(C)=O)C1OC(C)=O` (stereo not drawn), the growth in [1] is 99.3%; in test [2], 105%; in test [3] it was 106%; in [4], 103%; in [5] it was 94.2%; in [6] it was 98.2%. Moreover, the growth in test [7] is 100%; in test [8], 103%; in test [9], 110%; in [10] it was 98.6%; in test [11], 99.9%; in [12], 97.9%. Besides, the growth was 93.1% in test [13]; 107% in [14]; 107% in test [15]; 98.8% in test [20]; 54.9% in test [17]; 110% in test [18].
With `CC(=O)OC[C@]12CC[C@@H](C(=O)CBr)[C@@H]1[C@H]1CC[C@@H]3[C@@]4(C)CC[C@H](OC(C)=O)C(C)(C)[C@@H]4CC[C@@]3(C)[C@]1(C)CC2`, the growth in test [1] is 97.1%; in [2] it was 91.8%; in test [3], 84.4%; in [4], 114%; in test [5], 96.7%; in [6], 75.1%. Besides, the growth in [7] was 84.9%; in [8], -69.6% (active); in test [9], 99.8%; in test [10], 92.3%; in [11], 107%; in test [12], 87%. Besides, the growth in [13] was 90.7%; in test [14] it was 108%; in [15], 98.8%; in test [20], 77.4%; in test [16] it was 121%; in test [17] it was -17.4% (active). Further, the growth in test [18] is -5.01% (active).
For `N#Cc1c(NC(=O)NCc2ccccc2)sc2c1CCCC2`, the growth is 20.3% in test [1]; 12.8% in test [2]; 27% in test [3]; 34.1% in [4]; 26.1% in [5]; 13.3% in test [6]. The growth was 39.3% in test [7]; 24% in [8]; 64.9% in [9]; 45.6% in test [10]; 57.8% in test [11]; 35.3% in test [12]. The growth in test [13] is 47.2%; in test [15], 46.2%; in test [20], 38.1%; in test [17], 16.6%; in test [18], 17.7%.
For the compound `CC1(C)CC[C@]2(C(=O)O)CC[C@]3(C)C(=CC[C@@H]4[C@@]5(C)Cc6c([nH]c7ccccc67)C(C)(C)[C@@H]5CC[C@]43C)[C@@H]2C1`, the growth in test [1] is 21.3%; in [2], 27.2%; in test [3], 49.4%; in [4], 60%; in test [5], 25.7%; in test [19] it was 42.7%. Besides, the growth in test [6] is 73.7%; in test [8] it was 40.3%; in [9] it was 83.2%; in test [10] it was 72.6%; in [11] it was 34.3%; in test [12], 42.8%. Further, the growth in [13] was 32.7%; in test [14], 31.3%; in test [15], 18.2%; in test [20] it was 17.5%; in [17], 30.6%; in test [18], 32.3%.
